Source: ChEMBL document CHEMBL1201862, “PubChem BioAssay data set” (2004)

Organism: Mus musculus
Assay: Confirmation Concentration-Response Assay for Epigenetic Modulators.
Format: functional

Potency, active:
COc1ccc(C)cc1/N=N/c1ccc(O)c2ncccc12 77.1 µM
CC(C)C(=O)NC(c1ccc(Cl)cc1Cl)c1ccc2cccnc2c1O (centres undefined) 73.2 µM
CC(C)C(=O)NC(c1ccco1)c1cc(Cl)c2cccnc2c1O (centres undefined) 341 µM
COc1cccc(C(=O)NC(c2ccco2)c2cc(Cl)c3cccnc3c2O)c1 (centres undefined) 77.1 µM
